Consider 17 compounds from the antibiotic and cytotoxicity screens of Wong et al. (2023).

Hit rate of the full screen: of about 39,000 compounds, about 1,500 (3.8%) were called active. The entries come from a sample that favours actives as a whole.

This assay concerns HSkMC (human skeletal muscle cells). Put plainly: cytotoxicity call (relative viability < 0.9). Particulars: 10 µM.
With `C[C@@H]1CN([C@@H](C)CO)C(=O)Cc2cc(NS(=O)(=O)c3cn(C)cn3)ccc2O[C@H]1CN(C)C(=O)Nc1ccccc1`, the cytotoxicity call is “inactive”.

On to `C[C@@H]1CN([C@H](C)CO)S(=O)(=O)c2ccc(-c3cncnc3)cc2O[C@H]1CN(C)C(=O)c1cccc(F)c1`, for which the cytotoxicity call was “inactive”.

In the case of `COCC#Cc1ccc([C@H]2[C@@H](CO)N3C(=O)CN(C(=O)c4cccnc4)C[C@@H]23)cc1`, the cytotoxicity call is “inactive”.

As to `C[C@H]1CN([C@@H](C)CO)C(=O)c2cccc(NC(=O)c3ccc(-c4nccs4)cc3)c2O[C@@H]1CN(C)Cc1ccc(C(F)(F)F)cc1`, the cytotoxicity call was “active”.

With `CCCNC(=O)c1cc2c(c(-c3cccc(-c4cc5ccccc5o4)c3)n1)[C@H](CCO)N(C(=O)NC(C)C)C2`, the cytotoxicity call was “inactive”.

`C[C@@H]1CN([C@H](C)CO)C(=O)c2cc(NC(=O)C3CCCCC3)ccc2O[C@@H]1CN(C)Cc1ccc(-c2ccccc2)cc1`: the cytotoxicity call was “inactive”.

Take `C[C@H]1CN([C@@H](C)CO)C(=O)Cc2cc(NC(=O)Nc3ccc(C(F)(F)F)cc3)ccc2O[C@@H]1CN(C)Cc1ccc(-c2ccccc2)cc1`: the cytotoxicity call was “active”.

In the case of `C[C@@H]1CN([C@H](C)CO)C(=O)c2cc(NS(=O)(=O)c3ccc(Cl)cc3)ccc2O[C@H]1CN(C)Cc1ccc(Oc2ccccc2)cc1`, the cytotoxicity call is “active”.

As to `COc1ccc(CN(C)C[C@H]2Oc3ccc(NC(=O)C4CC4)cc3CC(=O)N([C@@H](C)CO)C[C@@H]2C)cc1`, the cytotoxicity call is “inactive”.

Consider `C[C@@H]1CN([C@H](C)CO)C(=O)c2cc(NC(=O)Cn3cnnn3)ccc2O[C@@H]1CN(C)C(=O)Nc1ccc(C(F)(F)F)cc1`, for which the cytotoxicity call was “inactive”.

Take `C[C@H]1CN([C@@H](C)CO)C(=O)c2cccc(NS(=O)(=O)c3ccc(F)cc3)c2O[C@H]1CN(C)C(=O)Nc1ccc(C(F)(F)F)cc1`: the cytotoxicity call is “inactive”.

Consider `C[C@H]1CCCCO[C@H](CN(C)C(=O)CCC(F)(F)F)[C@@H](C)CN([C@@H](C)CO)C(=O)c2cc(NC(=O)CCC(F)(F)F)ccc2O1`, for which the cytotoxicity call is “inactive”.

As for `OC[C@H]1O[C@@H](n2cnc3c(NCc4ccco4)ncnc32)[C@H](O)[C@@H]1O`, the cytotoxicity call was “inactive”.

In the case of `C[C@@H]1CN([C@H](C)CO)C(=O)Cc2cc(NC(=O)Cc3cn(C)c4ccccc34)ccc2O[C@H]1CN(C)C(=O)Nc1ccc(C(F)(F)F)cc1`, the cytotoxicity call was “inactive”.

Turning to `COc1ccc(CN(C)C[C@@H]2OCCCC[C@@H](C)Oc3ccc(NC(=O)Nc4ccccc4)cc3C(=O)N([C@@H](C)CO)C[C@@H]2C)cc1`, the cytotoxicity call was “inactive”.

In the case of `C[C@H](O)C#Cc1ccc2c(c1)O[C@H](CN(C)C(=O)CN(C)C)[C@H](C)CN([C@@H](C)CO)S2(=O)=O`, the cytotoxicity call was “inactive”.

Regarding `[O-][NH2+]N1CCCCC1`, the cytotoxicity call is “inactive”.
